Measured values from PubChem BioAssay (NCATS).
Results filed as inconclusive are left out. A call without a number means that no potency is given here. Unmarked numbers belong to inactive results. Active and inactive are the calls of the source. Unless noted, calls follow the shape of the dose curve; as a rule, active = well fitted curve in the direction sought with a large enough effect; inconclusive = small, poorly fitted or top-dose-only effect, or another doubt; inactive = no such curve, though single readings can be large; an effect the other way counts as inactive or inconclusive.

Experiments:
[1] = qHTS for Inhibitors of Plasmodium falciparum (DD2) proliferation (AID 504314); also: potency is read from the fitted curve at half-maximal effect;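 as to activity, negative = inhibition: parasite DNA measured by SYBR Green fluorescence after red cell lysis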
Summary of the method: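 Erythrocytes infected with P. falciparum (0.3% parasitemia, 2.5% hematocrit final) were incubated with compounds for 72 h at 37C, 5% CO2. Parasite DNA was detected by SYBR Green I fluorescence after saponin/Triton lysis, normalized to artemisinin (0.29 uM) and DMSO controls.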

[2] = qHTS for Inhibitors of Plasmodium falciparum (GB4) proliferation (AID 504315); also: nearly all actives have a fitted effect of over 50% in size; also: potency is read from the fitted curve at half-maximal effect
Summary of the method: (§1)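 Erythrocytes infected with P. falciparum line (0.3% parasitemia, 2.5% hematocrit final) incubated with compounds 72 h at 37 °C, 5% CO2; SYBR Green lysis buffer added, fluorescence read next day. Normalized to 0.29 uM artemisinin and DMSO.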

[3] = qHTS for Inhibitors of Plasmodium falciparum (7G8) proliferation (AID 504316); also: series mostly up to about 6.7 µM; nearly all actives have a fitted effect of over 65% in size
Summary of the method: as §1

[4] = qHTS for Inhibitors of Plasmodium falciparum (CP250) proliferation (AID 504320)
Summary of the method: as §1

[5] = target: Atrial natriuretic peptide receptor 1 (Homo sapiens) (UniProt P16066); experiment: Natriuretic polypeptide receptor (hNpr1) antagonism - Pilot CMLD screen (AID 1347052; calls by dose curve;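 also: HEK293 cells with hNpr1 stimulated by hNppA peptide at 0.1 nM; cGMP level read as GloSensor luciferase luminescence after agonist stimulation; series mostly up to about 9.2 µM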)
[6] = qHTS for Inhibitors of Plasmodium falciparum (HB3) proliferation (AID 504318); also: nearly all actives have a fitted effect of over 60% in size; also: potency is read from the fitted curve at half-maximal effect
Summary of the method: as §1

Atrial natriuretic peptide receptor 1 (Homo sapiens), sequence (P16066 whole entry, looked up): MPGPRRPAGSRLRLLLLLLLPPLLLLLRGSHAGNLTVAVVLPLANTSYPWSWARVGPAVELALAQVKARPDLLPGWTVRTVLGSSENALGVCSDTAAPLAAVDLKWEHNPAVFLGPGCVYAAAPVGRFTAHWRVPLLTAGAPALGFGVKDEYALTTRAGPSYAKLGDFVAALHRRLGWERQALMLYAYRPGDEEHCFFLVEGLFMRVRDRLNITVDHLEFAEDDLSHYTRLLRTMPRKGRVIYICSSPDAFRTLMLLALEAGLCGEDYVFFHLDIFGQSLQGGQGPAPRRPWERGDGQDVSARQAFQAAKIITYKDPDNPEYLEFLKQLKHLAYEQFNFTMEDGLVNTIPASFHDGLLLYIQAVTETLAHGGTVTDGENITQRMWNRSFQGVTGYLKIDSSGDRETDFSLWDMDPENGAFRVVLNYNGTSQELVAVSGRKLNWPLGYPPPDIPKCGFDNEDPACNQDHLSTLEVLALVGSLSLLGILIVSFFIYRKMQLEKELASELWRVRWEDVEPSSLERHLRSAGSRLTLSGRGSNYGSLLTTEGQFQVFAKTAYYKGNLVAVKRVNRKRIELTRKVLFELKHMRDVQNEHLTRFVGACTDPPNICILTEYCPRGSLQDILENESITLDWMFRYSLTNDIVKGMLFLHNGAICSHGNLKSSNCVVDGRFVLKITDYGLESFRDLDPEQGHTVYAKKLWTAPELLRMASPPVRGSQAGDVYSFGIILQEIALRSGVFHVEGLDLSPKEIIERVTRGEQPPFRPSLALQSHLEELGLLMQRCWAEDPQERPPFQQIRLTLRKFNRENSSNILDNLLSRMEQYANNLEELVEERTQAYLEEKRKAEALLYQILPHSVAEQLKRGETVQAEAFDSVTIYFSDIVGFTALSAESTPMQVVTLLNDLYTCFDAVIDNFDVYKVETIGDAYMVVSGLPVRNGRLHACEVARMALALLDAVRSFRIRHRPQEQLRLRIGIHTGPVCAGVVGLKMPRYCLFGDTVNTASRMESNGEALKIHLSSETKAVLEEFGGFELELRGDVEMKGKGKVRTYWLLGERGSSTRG

Row | Structure (SMILES) | Potency [1] | Potency [2] | Potency [3] | Potency [4] | Potency [5] | Potency [6] | activity, negative = inhibition [1]
1 | CC12C=C(C=CC=Cc3ccco3)C(C)(C1)C(C=Cc1ccco1)CC2=O (centres undefined) | inactive | inactive | inactive | inactive | inactive | – | –
2 | CCN1C(=NCc2ccc(OC)cc2)N[C@@H](CCc2ccccc2)[C@H](C(=O)NCc2ccc(OC)cc2)[C@H]1C | inactive | inactive | inactive | inactive | inactive | – | –
3 | C#CC1(O)C2C=C(OC)C(=O)C1C(c1ccccc1)C2C (centres undefined) | inactive | inactive | – | inactive | inactive | inactive | –
4 | COc1ccc([C@]23Cc4cc(C#N)ccc4[C@H](O2)C2=C(CC4(CCCCC4)OC2=O)O3)cc1 | inactive | inactive | – | inactive | inactive | inactive | –
5 | CCN1C(=NCCc2ccccn2)NC(c2cccc(C(F)(F)F)c2)C(C(=O)OC)=C1C (centres undefined) | 533 nM (active) | 301 nM (active) | – | – | inactive | inactive | –
6 | CC(C)OCCCN1C=C2C(=O)C(C)(OC(=O)C3CCCC3)C(=O)C=C2C=C1c1ccsc1 (centres undefined) | – | inactive | inactive | inactive | inactive | – | -2.66% [at 1.12 µM]
7 | COc1cc(OC)c([C@@H]2O[C@H](CO)[C@@H](O)[C@H](O)[C@@H]2O)c(OC)c1 | inactive | inactive | – | – | inactive | inactive | –
8 | COC(=O)N[C@H](CC(C)=O)c1ccc2c(c1)OCO2 | inactive | inactive | – | – | inactive | inactive | –
9 | COc1cc2c(cc1OC)[C@@H]1O[C@](CCCCN3C(=O)c4ccccc4C3=O)(C2)Oc2c1c(=O)oc1ccccc21 | 1500 nM (active) | 1690 nM (active) | – | – | inactive | 2390 nM (active) | –
10 | C=CCN1c2ccccc2[C@]23C[C@@H](C(=O)OC)N(C(=O)Nc4ccccc4F)C2=NC(C(=O)OC)=C(C(=O)OC)[C@H]13 | inactive | inactive | – | inactive | inactive | inactive | –
11 | O=C(NN=C1C[C@@H](O)[C@H](O)[C@H]2[C@@H]3C(=O)N(Cc4ccc5c(c4)OCO5)C(=O)[C@@H]3CC[C@H]12)OCc1ccccc1 | inactive | inactive | – | – | inactive | inactive | –
12 | COC(=O)[C@@]1(C=C[C@@H](C)[C@H](OC)c2ccccc2Br)[C@@H]2OCCC[C@@H]21 | inactive | inactive | – | inactive | inactive | inactive | –
13 | COC1=C[C@H](C(=O)NCCNC(C)=O)[C@H](C)[C@@H](c2ccccc2)CC1=O | inactive | inactive | – | inactive | inactive | inactive | –
14 | C[C@@H]1CC2=CCCC2[C@]2(O1)C(=O)Nc1cccc(Br)c12 (some centres undefined) | inactive | inactive | – | inactive | inactive | inactive | –
15 | CCOC(=O)NN=C1C[C@@H](O)[C@@H](O)[C@@H]2[C@H]3C(=O)N(Cc4ccccc4)C(=O)[C@@H]3CC[C@@H]12 | inactive | inactive | – | inactive | inactive | inactive | –
16 | CC(C)(C)Nc1oc(-c2ccccc2)nc1-c1ccc(C(F)(F)F)cc1 | inactive | inactive | – | – | inactive | inactive | –
17 | C[C@@H]1C=CCC(=O)N[C@@H](c2ccccc2)[C@H](C)C=CCC(=O)N[C@@H]1c1ccccc1 | inactive | inactive | – | inactive | inactive | inactive | –
18 | CC1(OC(=O)C2CCCC2)C(=O)C=C2C=C(c3ccsc3)OC=C2C1=O (centres undefined) | inactive | inactive | – | inactive | inactive | inactive | –
19 | O=C1CCC=C1C(O)CCc1ccccc1 (centres undefined) | inactive | inactive | – | inactive | inactive | inactive | –
